Screening data (PubChem)
Compounds with a hit are over-represented: about 19% of the library has one in this group of screens.
DT40 TDP1 CPT: qHTS for Inhibitors of human tyrosyl-DNA phosphodiesterase 1 (TDP1): qHTS in cells in presence of CPT; chicken DT40 Tdp1-/-;hTDP1 cells + 20 nM CPT, ATP luminescence, 48 h; Potency, µM (doses to about 46.2 µM), inactives show at the highest dose activity change, negative = growth inhibition, most hits filed as inhibitors; 12% of 420,000 active; AID 686979, 2013; further: nearly all actives have a fitted effect of over 55% in size
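Chicken DT40 Tdp1-/- cells complemented with human TDP1, 400 cells/well, exposed to compounds plus 20 nM camptothecin for at least 48 h at 37 C; viability read as ATP content by CellTiter-Glo luminescence.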
KB-V1 cytotox: qHTS assay for MDR1-selective chemotherapeutics: Primary screen using the drug-selected MDR subline cells KB-V1 | KB-V1 MDR cells viability, CellTiter-Glo, 72 h | Potency, µM (top dose mostly 46.1 µM), usual class: cytotoxic | 3.4% of 400,000 active | AID 1347076, 2019; further: nearly all actives have a fitted effect of over 60% in size
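Cytotoxicity via CellTiter-Glo luminescence after 72 h compound exposure at 37 degrees C. Cells: drug-selected KB-V1 line, DMEM phenol-red free plus 10% FBS. Compounds tested at multiple concentrations; normalized data fitted to concentration-effect curves.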
DT40 TDP1 no CPT: qHTS for Inhibitors of human tyrosyl-DNA phosphodiesterase 1 (TDP1): qHTS in cells in absence of CPT. 15% of 420,000 active. Potency, µM (highest dose often 46.2 µM), for the others: at the highest dose activity change, negative = growth inhibition, actives largely listed as inhibitors. DT40 Tdp1-/- hTDP1 cells, no CPT, ATP luminescence, 48 h; further: nearly all actives have a fitted effect of over 55% in size
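Growth kinetics read by CellTiter-Glo luminescence after ≥48 hr at 37 °C. Cells: DT40 Tdp1-/- stably carrying human TDP1, 400 per well, compound exposure in the absence of CPT (DMSO vehicle).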
HT1080 IDH1KD tx: qHTS for induction of synthetic lethality in tumor cells producing 2HG: qHTS for the HT-1080-IDH1KD cell line; Potency, µM (titrated, usually from 46.1 µM), without a hit: at the highest dose activity, negative = toxicity, usual class: cytotoxic; 2% of 360,000 active; AID 686971, 2013; HT-1080 IDH1 knockdown viability, ATP luminescence, 48 h;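 further: 0% = DMSO wells and -100% = cell-free medium wells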
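Assay cells: HT-1080 with IDH1 knockdown, 750 per well, RPMI/5% FBS. Exposure: 48 h at 37 °C following 2 h pre-incubation. Read: CellTiter-Glo luminescence; fitted concentration-response, curve class assigned.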
KB-3-1 cytotox: qHTS assay for MDR1-selective chemotherapeutics: Primary screen using the parental adenocarcinoma cell KB-3-1; KB-3-1 viability, CellTiter-Glo ATP luminescence, 72 h; Potency, µM (titrated, usually from 46.1 µM), most hits filed as cytotoxic; 1.4% of 400,000 active; further: nearly all actives have a fitted effect of over 60% in size
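Cytotoxicity in the drug-sensitive parental line KB-3-1 was scored as loss of CellTiter-Glo luminescence following 72 h incubation with compound. Values come from curve fitting of normalized concentration-response data.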
HT1080NT lethal: qHTS for induction of synthetic lethality in tumor cells producing 2HG: qHTS for the HT-1080-NT fibrosarcoma cell line; HT-1080-NT fibrosarcoma viability, CellTiter-Glo ATP luminescence, 48 h; Potency, µM (top dose mostly 46.1 µM), for inactives: at the highest dose activity, negative = less viability, hits mostly cytotoxic; 1.6% of 360,000 active; AID 686970, 2013;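 further: NT is the 2HG producing partner of a matched IDH1 knockdown line; 0% = DMSO-treated cells and -100% = media-only wells without cells; nearly all actives have a fitted effect of over 55% in size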
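Viability by CellTiter-Glo luminescence after 48 h compound exposure at 37C of HT-1080-NT cells (750/well, RPMI, 5% FBS). % activity scaled between DMSO wells and medium-only wells, then curve-fitted and categorized by curve class.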
* = called active by the depositor; i = inactive; u = inconclusive; x = no result shown; [ ] = dose if it differs, or a comment. The call rests on the fitted dose curve; in most records, active means well fitted curve in the direction sought with a large enough effect; inconclusive means small, poorly fitted or top-dose-only effect, or another doubt; inactive means no such curve, though single readings can be large; an effect the other way counts as inactive or inconclusive. Unless noted, on the % scale 0 is the no-effect control and ±100 the full control effect; potency means the concentration at half of the fitted maximal effect.

SMILES	DT40 TDP1 CPT	KB-V1 cytotox	DT40 TDP1 no CPT	HT1080 IDH1KD tx	KB-3-1 cytotox	HT1080NT lethal
CCN1CCN(c2nnc(-c3ccccc3)c3ccccc23)CC1	-2%	u	12%	2%	i	5%
COC(=O)[C@@]12CCCCN1[C@H](c1ccc(-c3cccc(Cl)c3)c(OC)c1)[C@@H]1C(=O)N(C)C(=O)[C@@H]12	u	u	21µM*	u	u	u
O=C(NCC1CC1)C1Cc2c(-c3ccccc3Oc3ccccc3)ccnc2O1 (stereo not drawn)	u	i	-44%	7%	i	18%
CCOC(=O)N1CCN(C(=O)c2ccc3c(c2)sc2nc(-c4ccc(OC)cc4)cn23)CC1	u	i	23µM*	4%	i	1%
COc1ccc(NC(=O)CSc2nc(C(C)C)nc3c2c(=O)n(C)c(=O)n3C)c(OC)c1	-16%	i	-11%	25%	i	13%
Cc1cc(C)c(S(=O)(=O)c2ccccc2C)c(Oc2ccccc2)n1	u	21µM*	u	-2%	u	2%
CCn1c(=O)c2sccc2n2c(CCCC(=O)N3CCN(c4cccc(Cl)c4)CC3)nnc12	18µM*	i	16µM*	x	i	x
CC(C)c1ccc(CC(=O)N2CCC2(C)C(=O)NS(=O)(=O)c2cccc(OC(F)F)c2)cc1 (stereo not drawn)	-14%	i	-4%	21%	i	5%
O=C(c1ccc(Cn2c(=S)[nH]c3ccc(N4CCOCC4)cc3c2=O)cc1)N1CCN(c2ccc(F)cc2)CC1	16µM*	u	16µM*	-13%	i	-3%
COc1cccc(-n2c(-c3ccco3)nc3nc4ccccc4nc32)c1	-5%	i	-19%	13%	i	17%
COc1cccc(C2(c3cccc(OC)c3)CC2C(=O)Nc2cccc3ccccc23)c1 (stereo not drawn)	u	i	26µM*	0%	i	2%
O=C(C1CCN(S(=O)(=O)c2ccccc2)CC1)N1CCOCC1	6%	i	3%	11%	u	10%
CCCN(CC(=O)Nc1ccccc1C)C(=O)CCN1C(=O)c2cccc([N+](=O)[O-])c2C1=O	6%	i	-19%	-2%	i	1%
CCCSc1nc(-c2ccccc2)[nH]c1S(=O)(=O)c1ccc(C)cc1	u	i	18µM*	x	i	x
Cc1ccc(S(=O)(=O)N2CCCCC2)cc1NC(=O)COC(=O)CNC(=O)c1cc(Cl)cc([N+](=O)[O-])c1	-19%	i	-4%	17%	i	21%
COc1cc(NC(=O)c2cn(C3CCCC3)c(=O)c3c2c2ccccc2n3C)cc(OC)c1OC	u	u	18µM*	x	i	x
COc1cccc2nc3c(C(=O)NCCN(C)C)cccc3cc12	0.16µM*	9.2µM*	0.18µM*	9.2µM*	u	u
COc1ccc(CN(C)C(=O)c2cccc(S(=O)(=O)N3CCc4ccccc43)c2)c(OC)c1	21µM*	u	15µM*	-12%	18µM*	-9%[9.24 µM]
CCCCOc1cccc(C(=O)NC(=S)Nc2cccc(C(F)(F)F)c2)c1	u	i	29µM*	-2%	i	-12%
O=Cc1c(-c2ccccc2)cc2oc3ccccc3cc1-2	u	i	13µM*	3%	i	0%
Cc1cccc(Cc2c(C)nc3nc(SCc4ccccc4F)nn3c2C)c1	13µM*	i	9.2µM*	x	i	x
CCn1ccc2cc(S(=O)(=O)N3CCCN(C(=O)Nc4cc(Cl)ccc4C)CC3)ccc21	x	u	x	x	i	x
CSc1nc(N)c2ncn([C@@H]3O[C@H](COP(=O)(O)OP(=O)(O)OP(=O)(O)O)[C@@H](O)[C@H]3O)c2n1	-28%	x	-9%	x	x	x
Cc1ccc(-n2ncc3c(=O)n(CC(=O)N4CCN(C(=O)c5ccco5)CC4)cnc32)cc1	-6%	12µM*	-26%	-5%	i	3%
COc1ccc(/C=N/NC(=O)c2nc(-c3ccccc3)cc(-c3ccccc3)n2)cc1	u	i	26µM*	-2%	i	-6%
SMILES	DT40 TDP1 CPT	KB-V1 cytotox	DT40 TDP1 no CPT	HT1080 IDH1KD tx	KB-3-1 cytotox	HT1080NT lethal
COc1ccc(F)cc1C(=O)C1CCCN(Cc2cnc(N3CCCC3)s2)C1 (stereo not drawn)	-2%	i	-20%	6%	i	18%
COc1ccc(C2Nc3ccccc3C(=O)N2c2ccc(F)cc2)cc1COc1ccc(NC(C)=O)cc1 (stereo not drawn)	u	i	25µM*	x	i	x
Cc1cc(N2CCC(C(=O)Nc3ccccc3Cl)CC2)n2nc(C)c(-c3ccc(Cl)cc3)c2n1	7%	u	-60%	x	i	x
O=C(N/N=C/C(Br)=C\c1ccccc1)c1ccco1	6.5µM*	u	9.2µM*	-6%	i	-14%
CCOc1ccc(C(C(=O)NC2CCCCC2)N(CCOC)C(=O)c2snc(C(N)=O)c2N)cc1 (stereo not drawn)	24%	i	-14%	0%	i	5%
CCN(Cc1ccccc1)C(c1cccc(C#N)c1)c1nnnn1C(C)(C)C (stereo not drawn)	u	13µM*	23µM*	u	i	-23%
Cc1cc(C)cc(Cn2cc(CN3CC(N4CCN(Cc5ccccc5F)CC4)CS3(=O)=O)nn2)c1 (stereo not drawn)	u	i	u	-29%	u	6%
CC(C)(C)NC(=O)C(c1c[nH]c2ccccc12)N(C(=O)Cn1nnc(-c2ccc(F)cc2)n1)c1cccc(O)c1 (stereo not drawn)	u	i	21µM*	u	u	-20%
COc1cc(C(=O)NCc2nc(-c3ccc(Cl)cc3)no2)cc(OC)c1OC	6%	x	-19%	x	x	x
Cc1ccc(S(=O)(=O)N2CCOCC2)cc1NC(=O)COC(=O)COc1ccc(C#N)cc1	-20%	i	u	-1%	i	8%
CCOc1ccc2nc3cc(N)ccc3c(N)c2c1	u	x	18µM*	x	x	x
